Source: PubChem (National Center for Advancing Translational Sciences (NCATS))
Most compounds without a hit are left out; they make up all but 19% or so of the library.
HT1080NT lethal: kills 2HG-producing HT-1080-NT fibrosarcoma cells; HT-1080-NT fibrosarcoma viability, CellTiter-Glo ATP luminescence, 48 h; Potency, µM (series often up to 46.1 µM), without a hit: at the top dose activity, negative = less viability, hits mostly cytotoxic; hit rate 1.6% among 360,000; AID 686970;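 note: NT is the 2HG producing partner of a matched IDH1 knockdown line; potency is the fitted concentration of half-maximal effect; 0% = DMSO-treated cells and -100% = media-only wells without cells; nearly all actives have a fitted effect of over 55% in size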
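HT-1080-NT; 750 cells/well; 5% FBS RPMI; 48 h compound, 37 degrees C; CellTiter-Glo luminescence; curve fitting and curve-class assignment.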
ELG1 repair inh: ELG1-dependent DNA repair inhibition. HEK293T ELG1-luciferase reporter, luminescence, 16 h; DNA damage induced by 5-fluorouridine. Potency, µM (top dose mostly 46.1 µM), inactives show at the top dose activity change, negative = inhibition, most hits filed as inhibitors. hit rate 2.3% among 330,000. AID 504467; note: potency is the fitted concentration of half-maximal effect; nearly all actives have a fitted effect of over 55% in size
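Luminescence from the luciferase reporter, measured 30 min after ONE-Glo reagent at room temperature, was the read-out. Beforehand, 2,000 cells per well were exposed for 16 hr at 37 °C to 5-fluorouridine together with compound or vehicle.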
TDP1 cell CPT: DT40-hTDP1 cell growth loss with CPT; chicken DT40 Tdp1-/-;hTDP1 cells + 20 nM CPT, ATP luminescence, 48 h; Potency, µM (titrated, usually from 46.2 µM), inactives show at the top dose activity change, negative = growth inhibition, actives largely listed as inhibitors; hit rate 12% among 420,000; AID 686979; note: potency is the fitted concentration of half-maximal effect; nearly all actives have a fitted effect of over 55% in size
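Chicken DT40 Tdp1-/- cells stably complemented with human TDP1 were seeded at 400 cells/well in medium containing 20 nM camptothecin, exposed to pin-transferred compounds, and grown at 37 °C for at least 48 hr. Viability was read as ATP luminescence.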
DT40 TDP1 no CPT: qHTS for Inhibitors of human tyrosyl-DNA phosphodiesterase 1 (TDP1): qHTS in cells in absence of CPT; DT40 Tdp1-/- hTDP1 cells, no CPT, ATP luminescence, 48 h; hit rate 15% among 420,000; Potency, µM (top dose mostly 46.2 µM), inactives show top-dose activity change, negative = growth inhibition, actives largely listed as inhibitors; note: potency is the fitted concentration of half-maximal effect; nearly all actives have a fitted effect of over 55% in size
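DT40 Tdp1-/-;hTDP1 cells, no CPT (DMSO vehicle only), 400 cells/well; compounds pin-transferred; ≥48 hr, 37 °C; CellTiter-Glo 30 min RT dark, luminescence read.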
HT1080 IDH1KD tx: kills HT-1080 cells with IDH1 knockdown. HT-1080 IDH1 knockdown viability, ATP luminescence, 48 h. Potency, µM (titrated, usually from 46.1 µM), inactives show at the highest dose activity, negative = toxicity, most hits filed as cytotoxic. hit rate 2% among 360,000;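 note: potency is the fitted concentration of half-maximal effect; 0% = DMSO wells and -100% = cell-free medium wells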
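In this qHTS, HT-1080 cells depleted of IDH1 are exposed for 48 h at 37 °C to compound titrations. Toxicity is scored from CellTiter-Glo luminescence, with DMSO as full viability and medium alone as none.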
IL1B secr inh: inhibitors of inflammasome signaling (IL-1 beta secretion). THP-1 LPS/ATP IL-1B secretion, AlphaLISA, 16 h; active compounds read low. activity change, % at 57.5 µM. hit rate 4.7% among 360,000; in the data active = activity change below about -50%; inconclusive = mostly about -30% to -49%
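THP-1 cells pretreated 1 hr with compounds (up to 57.5 uM final), then stimulated with LPS (250 ng/mL final) plus ATP (1.25 mM final); secreted IL-1B measured by AlphaLISA after 16 hr, decreased signal indicating inhibition.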
Numbers without * were called inactive. Unless noted, calls come from the whole dose curve; as a rule, active = well fitted curve in the direction sought with a large enough effect; inconclusive = small, poorly fitted or top-dose-only effect, or another doubt; inactive = no such curve, though single readings can be large; an effect the other way counts as inactive or inconclusive. Unless noted, % is set by controls: 0 for no effect and ±100 for the full control effect.

`CCCCCn1c(=N)n(CC(O)COc2ccccc2OC)c2ccccc21` (stereo unspecified) gave HT1080NT lethal inconclusive, ELG1 repair inh inconclusive, TDP1 cell CPT 3.7µM*, DT40 TDP1 no CPT 5.8µM*, HT1080 IDH1KD tx inconclusive and IL1B secr inh -59*.
CCC(=O)c1cccc(-c2ccccc2)c1CC was read as HT1080NT lethal -18%, TDP1 cell CPT 5%, DT40 TDP1 no CPT -16%, HT1080 IDH1KD tx -7% and IL1B secr inh -69*.
Screening COc1cccc(Cn2c(=O)c(C)nc3cnc(Oc4cccc(Cl)c4)nc32)c1 returned TDP1 cell CPT -33% and DT40 TDP1 no CPT 23µM*.
For CCNc1nc(OCCNS(=O)(=O)c2cc(C)ccc2C)nc(N(C)C)n1 the results were HT1080NT lethal 5%, ELG1 repair inh -19%, TDP1 cell CPT inconclusive, DT40 TDP1 no CPT inconclusive, HT1080 IDH1KD tx 2% and IL1B secr inh 25.
Screening CC(C)COc1ccc(C(=O)Nc2ccc(NC(=O)c3ccco3)c(Cl)c2)cc1 returned HT1080NT lethal inconclusive, ELG1 repair inh 3%, TDP1 cell CPT inconclusive, DT40 TDP1 no CPT -25%, HT1080 IDH1KD tx 15µM* and IL1B secr inh -6.
`CCC(=O)N(CCC(c1ccc(C)cc1)c1ccco1)Cc1ccco1` (stereo unspecified) gave HT1080NT lethal -13%, ELG1 repair inh 3%, TDP1 cell CPT inconclusive, DT40 TDP1 no CPT 23µM*, HT1080 IDH1KD tx -7% and IL1B secr inh -4.
`CCCCCCCNC(=O)C1(CC2CC(c3cccc(Br)c3)=NO2)CCN(C(=O)C2(C)CC2)CC1` (stereo unspecified) gave HT1080NT lethal -16%, ELG1 repair inh inconclusive, TDP1 cell CPT 16µM*, DT40 TDP1 no CPT 16µM*, HT1080 IDH1KD tx -16% and IL1B secr inh -59*.
CC(C)Cn1[nH]c2c3c(ccc2c1=O)C(=O)c1ccccc1C3=O was read as HT1080NT lethal inconclusive, ELG1 repair inh inconclusive, TDP1 cell CPT 23µM*, DT40 TDP1 no CPT 16µM*, HT1080 IDH1KD tx -17% and IL1B secr inh -7.
Screening CC1(C(=O)NCc2ccccc2)CN(S(C)(=O)=O)CC(=O)N1CCCN1CCOCC1 (stereo unspecified) returned HT1080NT lethal 9%, TDP1 cell CPT 2%, DT40 TDP1 no CPT 8%, HT1080 IDH1KD tx 8% and IL1B secr inh 36.
COc1ccc(C(=O)OCC(=O)NC2CC2)cc1[N+](=O)[O-] was read as HT1080NT lethal 5%, ELG1 repair inh 14%, TDP1 cell CPT -8%, DT40 TDP1 no CPT 23%, HT1080 IDH1KD tx 3% and IL1B secr inh -12.
Screening COc1ccc(C(=O)Nc2ccccc2-c2nc3ccccc3s2)c(OC)c1 returned TDP1 cell CPT 18µM* and DT40 TDP1 no CPT 16µM*.
For CC(=O)c1cccc2c(O)c(C3=Nc4ccccc4C3=O)[nH]c12 the results were HT1080NT lethal -24%, ELG1 repair inh inconclusive, TDP1 cell CPT 18µM*, DT40 TDP1 no CPT 15µM*, HT1080 IDH1KD tx inconclusive and IL1B secr inh -18.
Screening COc1cc(C(CCN2CCCC2)c2c(OC)cc(OC)c3c(-c4ccccc4)cc(=O)oc23)cc(OC)c1OC (stereo unspecified) returned HT1080NT lethal -26%, ELG1 repair inh 6%, TDP1 cell CPT 16µM*, DT40 TDP1 no CPT 21µM*, HT1080 IDH1KD tx -19% and IL1B secr inh 17.
Screening CC(C)(C)c1ccc2cc(F)cc(F)c2n1 returned HT1080NT lethal inconclusive, TDP1 cell CPT -12%, DT40 TDP1 no CPT -9%, HT1080 IDH1KD tx 16% and IL1B secr inh 25.
Screening CCCCCCN1C[C@@H](n2cc(-c3ccc(F)cc3)nn2)[C@H](O)C[C@@H]1c1ccc(Cl)cc1 returned HT1080NT lethal 8%, TDP1 cell CPT 12µM*, DT40 TDP1 no CPT 12µM*, HT1080 IDH1KD tx 7% and IL1B secr inh -18.
For Cc1ccc(C)c(N2CCN(CCCNC(=O)c3ccc4nc(CCc5ccccc5)oc4c3)CC2)c1 the results were TDP1 cell CPT 3.7µM* and DT40 TDP1 no CPT 4.1µM*.
Screening CC(C)(C)C(=O)N1CCN(c2ccc([N+](=O)[O-])c(NCc3cccnc3)c2)CC1 returned HT1080NT lethal -12%, ELG1 repair inh inconclusive, TDP1 cell CPT 4.1µM*, DT40 TDP1 no CPT 4.1µM*, HT1080 IDH1KD tx -21% and IL1B secr inh -5.
`COc1ccccc1C(=O)Nc1cccc(C(=O)OCc2cc(=O)n3nc(C)sc3n2)c1` gave TDP1 cell CPT 2% and DT40 TDP1 no CPT -18%.
COc1ccc(-c2oc3c(c2C#CC(C)(C)O)C(OCCO)CC3)cc1 (stereo unspecified) was read as HT1080NT lethal 1%, TDP1 cell CPT inconclusive, DT40 TDP1 no CPT inconclusive, HT1080 IDH1KD tx 3% and IL1B secr inh -6.
`Cc1ccc(S(=O)(=O)Nc2ccc(Nc3nccn4c(-c5cccc(OC(F)(F)F)c5)cnc34)cc2)cc1` gave HT1080NT lethal 18µM*, TDP1 cell CPT 18µM*, DT40 TDP1 no CPT 12µM*, HT1080 IDH1KD tx inconclusive and IL1B secr inh -26.
CN1CCN(C2CN(Cc3cn(Cc4ccccc4)nn3)S(=O)(=O)C2)CC1 (stereo unspecified) was read as HT1080NT lethal -15%, TDP1 cell CPT 3%, DT40 TDP1 no CPT -7%, HT1080 IDH1KD tx 1% and IL1B secr inh 22.
Screening COc1ccc(N2CCN(C(=O)c3cn(C)c4ccc(S(=O)(=O)N(C)C5CCCCC5)cc4c3=O)CC2)cc1 returned TDP1 cell CPT -5% and DT40 TDP1 no CPT -4%.
`CCOC(=O)c1cnc2cc(C)nn2c1C` gave HT1080NT lethal inconclusive, ELG1 repair inh 10%, TDP1 cell CPT 10%, DT40 TDP1 no CPT -17%, HT1080 IDH1KD tx 17% and IL1B secr inh 6.
CCc1ccc(NC(=O)CCc2c(C)n(C)c3cc(-c4ccccc4C)nn3c2=O)cc1 was read as TDP1 cell CPT -29% and DT40 TDP1 no CPT -28%.
